Results published in PubChem BioAssay (NCI).
Values joined by “and” are separate entries in the source; they are usually repeats but may differ in a detail not shown here. Equal values may be shown once. The panel holds about 83,000 compounds, 20% with a hit somewhere; the sample as a whole holds those more often.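 96-well plates, one dose, 48 hours. Percent growth reported; active if below 10.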 A number with no mark means an inactive call. Active and inactive are the calls of the source.

Tested on: MDA-MB-468 breast
Test: NCI-60 one-dose screen, 48 h (100 = growth as untreated, 0 = no growth, -100 = all killed)
Conditions: 10 µM unless noted

| Compound | growth |
| --- | --- |
| O=C(c1ccccc1)c1ccc(Cl)c([N+](=O)[O-])c1 | 77.7% |
| O=C1C=CC2(NN=C(c3ccccc3)N2c2cccc(Cl)c2)C(Cl)=C1 (stereo not given) | 71.7% |
| C=CC(=O)N1CCC(Oc2cc3c(Nc4ccc(Cl)c(Cl)c4F)ncnc3cc2OC)CC1 | -62.5% (active) |
| CCN1CCCC(Nc2cc(C)nc(/N=C(/N)Nc3ccc(Cl)c(Cl)c3)n2)C1 (stereo not given) | -83.3% (active) |
| Cn1cc(-c2ccc3c(Nc4cccc(NC(=O)Nc5cccc(F)c5)c4)ncnc3c2)cn1 | 3.69% (active) |
| O=C(/C(=C/c1ccccc1)CBr)c1ccccc1 | -10% (active) |
| O=S(Nc1ccccc1)c1ccc(Cl)cc1 (stereo not given) | 91.5% |
| CN1CCN(C(=O)OCCOCCOC(=O)N2CCN(C)CC2)CC1 | 107% |
| OC1CCc2c(-c3ccc4ncnc(N5CCc6cc(F)c(Cl)cc65)c4c3)cncc21 (stereo not given) | 9.18% (active) |
| Nc1ccccc1SC(CC(=O)c1ccccc1)c1ccc([N+](=O)[O-])cc1 (stereo not given) | 93.4% and 81.8% |
| COc1ccc(C2=C(c3cn(C)c4ccccc34)C(=O)OC2)cc1OC | 1.23% (active) |
| Cc1cc(-c2ccc(N(C)C)cc2)c2sc(=O)[nH]c2n1 | 80% |
| CC(C)(C)[Si](C)(C)OC1[C@@H](COC(=O)NC(=O)CCl)O[C@@H](n2cnc3c(N)ncnc32)[C@H]1O[Si](C)(C)C(C)(C)C (stereo not given in full) | 65% |
| Cc1ccc2c(c1)nc(C)n2-c1ncnc2c1CC(C)c1cc(O)ccc1N2C (stereo not given) | 10% |
| C=C1C(=O)O[C@H]2[C@H]1CC/C(COC(=O)NCc1nc3ccccc3[nH]1)=C\CC[C@@]1(C)O[C@@H]21 | 43.7% |
| CCN(CC)CCNc1ccc(C)c2sc3ccccc3c(=O)c12 (tested in a mixture with another compound) | 11.8% and 16.9% |
| CN(C)CCOc1ccccc1NC1=C(Cl)C(=O)C(Nc2ccccc2OCCN(C)C)=C(Cl)C1=O | -53.6% (active) |
| COc1ccc2c(c1)NC1=C(C(=O)OC1)C2c1cc(OC)c2c(c1)OCO2 (stereo not given) | -5.15% (active) |
| O=C(/C=C/c1cccc(Cl)c1)c1cccc(OCCCCOc2cccc(C(=O)/C=C/c3cccc(Cl)c3)c2)c1 | 99.2% |
| O=C(Nc1ccc(Cl)c(C(F)(F)F)c1)Nc1ccc(-c2cccnc2)cc1N1CCC(CO)CC1 | 12.6% |

| Compound | growth |
| --- | --- |
| Cc1cccc(/C=C/C(=O)Nc2ncc(Cc3cccc(C)c3)s2)c1 | -15.3% (active) |
| N#CCc1cccc2ccccc12 | 112% |
| c1ccc(CNc2nc(Nc3ccc(-c4nc5ccccc5[nH]4)cc3)c3cn[nH]c3n2)cc1 | -22% (active) |
| CNC1=CC(=O)c2c(C(=O)OC)c(C)[n+]([O-])c(C)c2C1=O | 34.7% |
| CCCCCCCCCCCCCCCCCC[S+](C)CC (stereo not given) | -42.5% (active) |
| COCCc1ccc(OCC(O)CNC(C)C)cc1 (stereo not given) | 113% |
| COc1ccc(C(O)c2cc3c(N)c(C(=O)Nc4cccc(OC)c4)sc3nc2C)cc1 (stereo not given) | 5.65% (active) |
| O=C(O)c1ccc(-c2nn(-c3ccc(C(=O)O)cc3)cc2CNc2ccc(Br)cc2)cc1 | 114% |
| C#CCO[C@H]1CC(CC#C)(CC#C)C(=O)[C@@H]2[C@H]1[C@H]1C[C@@H]3[C@@]4(C)CCC[C@@](C)(C(=O)OC)[C@@H]4CC[C@@]23C=C1C(C)C | 94.7% |
| COc1ccc(/C=C/C(=O)c2cc3c(N)c(C(=O)Nc4cccc5ccccc45)sc3nc2C)cc1 | 58.5% |
| Nc1c(Br)cc2c(c1Br)Cc1cc(Cl)ccc1-2 | -5.33% (active) |
| CCOc1ccccc1/C=N/Nc1nc2ccccc2o1 | 28.1% |
| Nc1nc2ncc(CNc3ccc(C(=O)N[C@@H](CCc4nn[nH]n4)C(=O)O)cc3)nc2c(=O)[nH]1 | 93.9% and 98.6% |
| COc1ccc(C2=NN(C=O)C(c3ccc(OS(=O)(=O)c4ccc(C)cc4)c(OC)c3)C2)cc1 (stereo not given) | 18.1% |
| CCOc1ccc(NC(=O)c2ccoc2COc2ccccc2)cc1 | 113% |
| C#CCn1c(-c2cc(OC)c(OC)cc2Br)nc(-c2ccccc2)c1-c1ccccc1 | 5.05% (active) |
| NC[C@H](O)c1ccc(O)c(O)c1 | 111% |
| CN1CCN(c2ccc(NC(=O)c3cncnc3Nc3ccc4c(ccn4Cc4cccc(F)c4)c3)cc2)CC1 | 44.9% |
| COc1ccc(OC)c2ncccc12 | 89.9% |
| N=C(N)c1ccc(-c2ccc(-c3cc(F)cc(F)c3)o2)nc1 | 85.3% |
